Survival data for 96 compounds are collected here from PubChem BioAssay AID463173 (ICCB-Longwood Screening Facility, Harvard Medical School, 2010).

Out of some 52,000 compounds screened, about 1,700 (3.3%) were called active. The entries come from a sample that favours actives as a whole. Unmarked numbers belong to inactive results. No stated cut-off is given here; in the data, active means survival mostly below about 52% (no sharp cut-off); inactive means mostly above about 56%.

The experiment relates to Wild type. The experiment can be described thus: growth inhibition of S. aureus wild type versus tarO mutant, primary screen, teichoic acid synthesis inhibitors, RN4220, OD600 (AID 463173). The note with it: S. aureus RN4220 wild type/DeltatarO growth, OD600, 18 h, stronger effect = lower value, screened at 18.75 µg/mL (by protocol).
Take `CC(=O)Nc1ccc(NC(=O)c2cc3c(=O)n(Cc4cccnc4)ccc3nc2C)cc1`: the survival was 65%.
Turning to `CCOC(=O)/C(C#N)=C/c1ccc(-c2ccccc2)o1`, the survival was 81%.
Take `CCCCNC(=O)c1ccc(-c2nc(CS(=O)(=O)c3ccc(C)cc3)c(C)o2)cc1`: the survival is 83%.
As for `Cc1cccc(N2CCN(C(c3ccccc3)c3nnc(-c4ccccc4Cl)o3)CC2)c1C` (stereo unspecified), the figure is 52%; as for `Cc1cc(C)cc(Nc2cc(C(=O)NCCCN(C)C3CCCCC3)c3ccccc3n2)c1`, 26% (active).
`O=C(NCc1ccc2c(c1)CCN2C(=O)c1ccc(Cl)cc1)c1cccc(F)c1`: the survival is 55%.
For the compound `Cc1ccc(C)c(N2CCN(c3nc4ccc(C(=O)c5ccccc5)cc4n4cnnc34)CC2)c1`, the survival was 100%.
For the compound `Cc1cccc(C(=O)Nc2sc3c(c2C(=O)O)CCCC3)c1`, the survival is 40%.
For `COc1cc(NC(=O)Cn2nc(C(F)(F)F)c3c2CCCC3)c(OC)cc1Cl`, the survival is 87%.
`O=C(O)CC(C(=O)O)c1cn(Cc2ccccc2)c2ccccc12` (stereo unspecified): the survival was 105%.
As for `COc1ccc(CCC(=O)NCc2nc3cccnc3n2Cc2ccc(F)cc2)cc1`, the survival is 123%.
In the case of `O=S(=O)(c1ccccc1)c1nc(-c2ccc(F)cc2)oc1N1CCCCCC1`, the survival was 19%.
The value for `Cc1ccc(C)c(NC(=O)CN2C(=O)C(C)(C)c3ccccc32)c1` was 76%; that for `CS(=O)(=O)c1ccc(-c2nn[nH]n2)cc1` was 103%; that for `CC1=Nc2cc(C(=O)N3CCCCC3)ccc2Sc2ccc(C)cc21` was 3% (active).
Regarding `COc1ccc(OC)c(NC(=O)c2cc(S(=O)(=O)NCCc3ccc(Cl)cc3)ccc2F)c1`, the survival was 79%.
The value for `O=C(NCc1ccccc1)c1cc2ccc3cccnc3c2[nH]1` was 73%; that for `CCc1ccccc1NC(=O)CN(c1cccc(C)c1C)S(C)(=O)=O` was 72%; that for `COc1cccc(Cn2c(=O)n(-c3cccc(Cl)c3C)c(=O)c3c4c(sc32)CN(C(C)=O)CC4)c1` was 75%.
Consider `O=C(CN1CCC(n2cnc3cc(F)ccc32)CC1)Nc1ccccc1Br`, for which the survival is 108%.
Take `Cc1c2cnn(CC(=O)O)c(=O)c2c(C)n1Cc1cccc(Cl)c1`: the survival was 80%.
`CC1CCN(c2nc(-c3ccc(Br)cc3)nc3ccccc23)CC1`: the survival was 105%.
Turning to `CCCN1C(=O)C(NC(=O)c2ccccc2OC)(C(F)(F)F)C(C(=O)OC)=C1C` (stereo unspecified), the survival is 78%.
Consider `C#CCn1c(/C=C/c2ccc(Cl)cc2)nc2ccccc21`, for which the survival was 23% (active).
Consider `COc1cccc(N2CCN(C(=O)c3c4c(nc5ccccc35)C(=O)N(C3CCCCC3)C4)CC2)c1`, for which the survival is 88%.
Take `CC(C)Oc1ccccc1-c1nc(SCC(=O)c2ccc(F)cc2)n[nH]1`: the survival was -5% (active).
Turning to `N#Cc1c(C(F)(F)F)cc(-c2cccs2)nc1SCC(=O)Nc1ccc(Cl)cc1`, the survival is 78%.
As for `C=Cc1ccc(CN2C(=O)N(c3cccc(Cl)c3)S(=O)(=O)c3ccccc32)cc1`, the survival was 57%.
Consider `CCOC(=O)c1cnc2c(ccc3ccccc32)c1Nc1ccccc1OC`, for which the survival is 69%.
On to `CN(c1ncnc2c1c(-c1ccccc1)cn2-c1cccc(Cl)c1)C1CCCCC1`, for which the survival was 89%.
Consider `O=C(CN1C(=O)CSC1=O)N1CCCCC1`, for which the survival is 97%.
As for `COc1cccc(C(=O)N2c3ccc(C)cc3C(C)(c3ccccc3)CC2(C)C)c1` (stereo unspecified), the figure is -2% (active); as for `O=C(Cn1cnc2nc3c(cc2c1=O)CCCC3)N1CCN(c2cccc(C(F)(F)F)c2)CC1`, 14% (active).
Turning to `CCCN1C(=O)c2[nH]nc(-c3ccccc3O)c2C1c1ccc(OCc2ccccc2)c(OC)c1` (stereo unspecified), the survival was 64%.
For the compound `CCCCn1c(NCc2cc(Br)ccc2O)nc2ccccc21`, the survival is 69%.
Regarding `CCc1cccc(C)c1NC(=O)CCS(=O)(=O)c1cc(Br)cc2c1N(C(=O)C1CC1)CC2`, the survival was 85%.
For `CCCCc1nc2ccccc2n2c(-c3ccc(OC)cc3)c3c(=O)n(C)c(=O)n(C)c3c12`, the survival is 52%.
In the case of `CCNc1cc(N2CCN(C3CCCCC3)CC2)c2noc3c2c1C(=O)c1ccccc1-3`, the survival was 84%.
In the case of `CCc1ccc(CNC(=O)CN2C(=O)CSc3c2c(C)nn3-c2ccccc2)cc1`, the survival was 125%.
For the compound `CC(=O)N1N=C(N)SC1c1ccccc1` (stereo unspecified), the survival is 104%.
For the compound `CN(C)c1ccc(N/C=C(\C#N)c2nc3ccccc3[nH]2)cc1`, the survival was 118%.
As to `CN1CCN(C(CNC(=O)C(=O)Nc2ccc(F)cc2)c2cccnc2)CC1` (stereo unspecified), the survival was 96%.
As for `COc1cccc(Cn2c(=O)n(Cc3ccccc3)c(=O)c3c2c2cc(OC)ccc2n3C)c1`, the survival was 57%.
As for `COc1ccc(NC(=O)c2c(NC(=O)c3ccc(Br)cc3)sc3c2CCCC3)cc1`, the figure is 157%; as for `O=C(NCCc1ccc(Cl)cc1)c1ccc2nc(CCc3ccccc3)oc2c1`, 59%; as for `CC(C)(C)c1ccccc1NC(=O)CSc1nc(-c2cccs2)cc(C(F)(F)F)n1`, 10% (active).
As for `Cc1ccc(C)c(NC(=O)Cn2c(=O)n(CCCS(=O)(=O)C3CCCCC3)c(=O)c3ccccc32)c1`, the survival is 119%.
For `Cc1ccc(-c2cc(C(=O)Nc3c(C(=O)c4ccc(C)c(F)c4)oc4ccccc34)no2)cc1`, the survival is 93%.
`COc1ccc(OC)c(NC(=O)CSC2=Nc3ccccc3C3=NC(CCC(=O)NCc4ccco4)C(=O)N23)c1` (stereo unspecified): the survival was 70%.
`CCc1ccc(OC(C)C(=O)N2CCC(c3nc4ccccc4s3)CC2)cc1` (stereo unspecified): the survival was 35%.
On to `Cc1ccc(OCc2cc(=O)n3c4c(sc3n2)CCCC4)cc1C`, for which the survival was 80%.
Take `O=C(Cn1c(=O)n(-c2ccccc2)c(=O)c2c3c(sc21)CCC3)c1ccc(Br)cc1`: the survival is 87%.
With `Cc1ccc(Nc2c3c(nc4nncn24)CCC3)cc1C`, the survival was 76%.
Consider `CCOC(=O)C(CC)n1nc(C)n2c(cc3occc32)c1=O` (stereo unspecified), for which the survival was 120%.
For the compound `O=C(Cn1c(SCC(=O)Nc2ccc(F)cc2)nc2ccccc21)NCc1ccc(F)cc1`, the survival was 63%.
As to `CCN(CC(O)COc1ccc(OCC(O)CN(CC)C2CCCCC2)cc1)C1CCCCC1` (stereo unspecified), the survival is 109%.
On to `COc1ccc(CCNC(=O)C2COc3ccccc3C2)cc1OC` (stereo unspecified), for which the survival was 59%.
For the compound `CCOc1ccc(-n2c(=O)c3c(C)c(C(=O)N(C)C)sc3n(Cc3cc(C)ccc3C)c2=O)cc1`, the survival is -3% (active).
The value for `CCOc1ccccc1NC(=O)c1c(NC(=O)COc2ccc(Cl)cc2)sc2c1CCCCC2` was 75%.
The value for `CC1CN(C(=O)CCC(=O)NCc2ccccc2)c2cc(Cl)ccc2O1` (stereo unspecified) was 92%; that for `S=c1nc[nH]c2c1oc1ccccc12` was 96%; that for `CCc1nc2ccccc2n1CCCCOc1ccc(C)cc1` was 1% (active).
With `Cc1ccc(NC(=O)CSc2nc3n[nH]c(C)c3c(=N)n2-c2cccc(C)c2)cc1`, the survival is -6% (active).
The value for `CCN(c1ccccc1)S(=O)(=O)c1ccc(NC(=O)c2nc(SC)ncc2Cl)cc1` was 88%; that for `CCc1ccccc1NC(=O)c1cc(S(=O)(=O)NCCc2ccc(OC)c(OC)c2)ccc1F` was 0% (active).
Consider `COc1cc(NC(=O)c2cc3c(s2)-c2ccccc2OC3)cc(OC)c1OC`, for which the survival was 53%.
For `CCCC12CN3CC(CCC)(CN(C1)C3c1ccc(OC(C)C)cc1)C2=O` (stereo unspecified), the survival is 39%.
As for `CCOCCc1nn2c(=O)cc(COC(=O)C(CC)c3ccccc3)nc2s1` (stereo unspecified), the figure is 14% (active).
For the compound `CCc1cccc(C)c1NC(=O)C(CC)Sc1nncn2c1cc1occc12` (stereo unspecified), the survival is 78%.
For `CC1=C(C(=O)NCc2cccc(Br)c2)C2(CCCCC2)OC1=O`, the survival is 82%.
Turning to `Cc1ccc(NC(=O)Cn2cc(C(=O)C3CCCCC3)c3ccccc32)cc1`, the survival was 87%.
As to `CC(C)(C)OC(=O)N1CCC(c2c(C(=O)NCCN3CCOCC3)cnn2-c2cccc(F)c2)CC1`, the survival was 120%.
As for `CCC1CCCCN1S(=O)(=O)c1cc2c3c(c1)CC(=O)N3CCC2` (stereo unspecified), the survival was 95%.
Take `Cc1ccc(Sc2c(C)nn(C(=O)COc3ccccc3)c2C)cc1`: the survival is 9% (active).
For the compound `COc1ccc(-n2ncc3c(NCCCOC(C)C)ncnc32)cc1`, the survival was -2% (active).
For `Cc1cc(C)nc(SC2=CS(=O)(=O)c3ccccc32)n1`, the survival is 99%.
The value for `Cc1ccc(C(C)C)c(OCC(=O)Nc2cccc(NC(=O)c3ccco3)c2)c1` was 12% (active); that for `COc1cccc(-n2c(=O)c3c(C)c(C(=O)N(C)C)sc3n(Cc3cccc(C)c3)c2=O)c1` was 10% (active); that for `Cc1ccc(C)c(Cn2c(=O)n(-c3ccc(Cl)cc3)c(=O)c3c(C)c(C)sc32)c1` was 73%.
Turning to `Cc1cc(C(=O)Nc2ccc(C(C)C)cc2)c2c(C)nn(-c3ccccc3)c2n1`, the survival is 80%.
As to `CCCCCCn1c(/C=C/c2ccccc2)nc2ccccc21`, the survival was 0% (active).
As for `CCOc1ccc(NC(=O)c2sc(-n3nc(C)c(CCC(C)C)c3C)nc2C)cc1`, the survival is 123%.
Take `Clc1cccc(-c2noc3ncnc(NC4CCCCC4)c23)c1`: the survival is 79%.
Consider `COc1cc(C(c2nnnn2Cc2ccco2)N2CCN(C3CCCC3)CC2)cc(OC)c1OC` (stereo unspecified), for which the survival was 107%.
In the case of `CCS(=O)(=O)NCCc1sc2nc(-c3ccc(OC)cc3)nn2c1C`, the survival is 71%.
As to `Cc1ccc(-c2onc(C)c2C)cc1S(=O)(=O)Nc1ccc(Cl)cn1`, the survival was 89%.
With `O=C(CCc1ccccc1)Nc1ccccc1`, the survival was 105%.
On to `Cc1ccc(CCNC(=O)c2ccc(CS(=O)(=O)Cc3ccccc3F)o2)cc1`, for which the survival is 71%.
As for `Cc1ccc(CSc2oc(-c3cccs3)nc2S(=O)(=O)c2ccc(C)cc2)cc1`, the figure is 128%.
On to `C/C(=N\NC(=O)COc1ccccc1)C1C(=O)c2ccccc2C1=O`, for which the survival is 107%.
The value for `COc1cc(OC)cc(C(=O)Nc2cccc(-c3cn4ccsc4n3)c2)c1` was 1% (active); that for `CC(C)/C=N/NC(=O)c1ccc2c(c1)NC(=O)C(C)(C)O2` was 108%; that for `Cc1ccc2nc(CSc3nnc(NC(=O)CC(C)C)s3)cc(=O)n2c1` was 60%.
As for `CCN(CC)C(=O)c1sc(NC(C)=O)c(C(=O)OC)c1C`, the survival was 108%.
Turning to `Cc1nc2nc(SCC(=O)NCCc3ccc(Cl)cc3)nn2c(C)c1Cc1ccccc1Cl`, the survival is 80%.
On to `CCOC(=O)c1cccc(Nc2ccc3cc(S(=O)(=O)N4CCCCC4)ccc3n2)c1`, for which the survival is -3% (active).
